Consider 24 compounds from the supplement of paper PMC7765376.

Over roughly 1,500 compounds, “Excess HSA synergy score (sum over dose matrix of excess over highest single agent)” has its median near 43; the lowest 2% begin near -900. This excerpt belongs to a sample that is enriched for the lowest values.

The subject of the assay is PEO-1. In words: Excess HSA synergy score (sum over dose matrix of excess over highest single agent) (score (summed % response)); higher = less synergy / more antagonism (negative = synergy). Conditions: 72 h, read-out: viability/apoptosis luminescence (CellTiter-Glo or Caspase3-Glo / not stated per table). (In general: ATP-based viability assays read luminescence as a measure of living cells.)

Setting [1] is: matrix design: 6x6, 5-fold dilutions (primary screen).
Setting [2] is: matrix design: 10x10, 9-step dilutions (confirmatory).

Regarding `C#Cc1cccc(Nc2ncnc3cc(OC)c(OCCCCCCC(=O)NO)cc23)c1` + CC[C@H](NC(=O)[C@H](C)NC)C(=O)N1C[C@@H](O)C[C@H]1Cc1c(-c2[nH]c3cc(F)ccc3c2C[C@@H]2C[C@H](O)CN2C(=O)[C@H](CC)NC(=O)[C@H](C)NC)[nH]c2cc(F)ccc12 [Birinapant], the “Excess HSA synergy score” value under setting [1] is -55.2.
For `CCC(CC)CC1(C(=O)Nc2ccccc2SC(=O)C(C)C)CCCCC1` [Dalcetrapib] + CC[C@H](NC(=O)[C@H](C)NC)C(=O)N1C[C@@H](O)C[C@H]1Cc1c(-c2[nH]c3cc(F)ccc3c2C[C@@H]2C[C@H](O)CN2C(=O)[C@H](CC)NC(=O)[C@H](C)NC)[nH]c2cc(F)ccc12 [Birinapant], the “Excess HSA synergy score” value under setting [1] is 134.
On to `CC(C)(C)c1[nH]cnc1/C=c1\[nH]c(=O)/c(=C/c2ccccc2)[nH]c1=O` [Plinabulin] + CC[C@H](NC(=O)[C@H](C)NC)C(=O)N1C[C@@H](O)C[C@H]1Cc1c(-c2[nH]c3cc(F)ccc3c2C[C@@H]2C[C@H](O)CN2C(=O)[C@H](CC)NC(=O)[C@H](C)NC)[nH]c2cc(F)ccc12 [Birinapant], for which, under setting [1], the “Excess HSA synergy score” value was -109.
Regarding `COc1ccnc2[nH]cc(C(=O)C(=O)N3CCN(C(=O)c4ccccc4)C[C@H]3C)c12` + CC[C@H](NC(=O)[C@H](C)NC)C(=O)N1C[C@@H](O)C[C@H]1Cc1c(-c2[nH]c3cc(F)ccc3c2C[C@@H]2C[C@H](O)CN2C(=O)[C@H](CC)NC(=O)[C@H](C)NC)[nH]c2cc(F)ccc12 [Birinapant], the “Excess HSA synergy score” value under setting [1] was 263.
For the compound `C[C@H]1[C@H](C)CC[C@]2(C(=O)O)CC[C@]3(C)C(=CC[C@@H]4[C@@]5(C)C[C@@H](O)[C@H](O)[C@@](C)(CO)[C@@H]5CC[C@]43C)[C@H]12` [Asiatic acid] + CC[C@H](NC(=O)[C@H](C)NC)C(=O)N1C[C@@H](O)C[C@H]1Cc1c(-c2[nH]c3cc(F)ccc3c2C[C@@H]2C[C@H](O)CN2C(=O)[C@H](CC)NC(=O)[C@H](C)NC)[nH]c2cc(F)ccc12 [Birinapant], under setting [1], the “Excess HSA synergy score” value is 84.9.
As for `CCc1cnn2c(NCc3ccc[n+]([O-])c3)cc(N3CCCC[C@H]3CCO)nc12` + CC[C@H](NC(=O)[C@H](C)NC)C(=O)N1C[C@@H](O)C[C@H]1Cc1c(-c2[nH]c3cc(F)ccc3c2C[C@@H]2C[C@H](O)CN2C(=O)[C@H](CC)NC(=O)[C@H](C)NC)[nH]c2cc(F)ccc12 [Birinapant], the “Excess HSA synergy score” value was 5.95 under setting [1] and -374 under setting [2].
For the compound `Nc1nc2[nH]cc(CCc3ccc(C(=O)N[C@@H](CCC(=O)O)C(=O)O)cc3)c2c(=O)[nH]1` [Pemetrexed disodium] + CC[C@H](NC(=O)[C@H](C)NC)C(=O)N1C[C@@H](O)C[C@H]1Cc1c(-c2[nH]c3cc(F)ccc3c2C[C@@H]2C[C@H](O)CN2C(=O)[C@H](CC)NC(=O)[C@H](C)NC)[nH]c2cc(F)ccc12 [Birinapant], under setting [1], the “Excess HSA synergy score” value was -173.
Regarding `Nc1nc(Cl)nc2c1ncn2[C@@H]1O[C@H](CO)[C@@H](O)[C@@H]1F` [Clofarabine] + CC[C@H](NC(=O)[C@H](C)NC)C(=O)N1C[C@@H](O)C[C@H]1Cc1c(-c2[nH]c3cc(F)ccc3c2C[C@@H]2C[C@H](O)CN2C(=O)[C@H](CC)NC(=O)[C@H](C)NC)[nH]c2cc(F)ccc12 [Birinapant], the “Excess HSA synergy score” value under setting [1] was -118 and the “Excess HSA synergy score” value under setting [2] was -898.
With `Nc1nc(F)nc2c1ncn2[C@@H]1O[C@H](CO)[C@@H](O)[C@H]1O` [2-Fluoroadenosine] + CC[C@H](NC(=O)[C@H](C)NC)C(=O)N1C[C@@H](O)C[C@H]1Cc1c(-c2[nH]c3cc(F)ccc3c2C[C@@H]2C[C@H](O)CN2C(=O)[C@H](CC)NC(=O)[C@H](C)NC)[nH]c2cc(F)ccc12 [Birinapant], the “Excess HSA synergy score” value under setting [1] stood at 41.5.
Same read-out and setting: then `Nc1nc(=O)n([C@H]2C[C@H](O)[C@@H](CO)O2)cc1F` + CC[C@H](NC(=O)[C@H](C)NC)C(=O)N1C[C@@H](O)C[C@H]1Cc1c(-c2[nH]c3cc(F)ccc3c2C[C@@H]2C[C@H](O)CN2C(=O)[C@H](CC)NC(=O)[C@H](C)NC)[nH]c2cc(F)ccc12 [Birinapant], with -352.
For the compound `Nc1nc(Cl)nc2c1ncn2[C@H]1C[C@H](O)[C@@H](CO)O1` [Cladribine] + CC[C@H](NC(=O)[C@H](C)NC)C(=O)N1C[C@@H](O)C[C@H]1Cc1c(-c2[nH]c3cc(F)ccc3c2C[C@@H]2C[C@H](O)CN2C(=O)[C@H](CC)NC(=O)[C@H](C)NC)[nH]c2cc(F)ccc12 [Birinapant], the “Excess HSA synergy score” value by setting is: under setting [1], -229; under setting [2], -1080.
In the case of `Nc1ncn([C@H]2C[C@H](O)[C@@H](CO)O2)c(=O)n1` [Decitabine] + CC[C@H](NC(=O)[C@H](C)NC)C(=O)N1C[C@@H](O)C[C@H]1Cc1c(-c2[nH]c3cc(F)ccc3c2C[C@@H]2C[C@H](O)CN2C(=O)[C@H](CC)NC(=O)[C@H](C)NC)[nH]c2cc(F)ccc12 [Birinapant], the “Excess HSA synergy score” value under setting [1] is -104.
On to `Nc1ncnc2c1ncn2[C@@H]1O[C@H](CO)[C@@H](O)[C@H]1O` [Adenosine] + CC[C@H](NC(=O)[C@H](C)NC)C(=O)N1C[C@@H](O)C[C@H]1Cc1c(-c2[nH]c3cc(F)ccc3c2C[C@@H]2C[C@H](O)CN2C(=O)[C@H](CC)NC(=O)[C@H](C)NC)[nH]c2cc(F)ccc12 [Birinapant], for which the “Excess HSA synergy score” value under setting [1] was found to be 270.
On the same count and under the same terms, next, `CC1=C(CO)C(=O)O[C@@H]([C@@H](C)[C@H]2CC[C@H]3[C@@H]4C[C@H]5O[C@]56[C@@H](O)C=CC(=O)[C@]6(C)[C@H]4CC[C@]23C)C1` [Withaferin A] + CC[C@H](NC(=O)[C@H](C)NC)C(=O)N1C[C@@H](O)C[C@H]1Cc1c(-c2[nH]c3cc(F)ccc3c2C[C@@H]2C[C@H](O)CN2C(=O)[C@H](CC)NC(=O)[C@H](C)NC)[nH]c2cc(F)ccc12 [Birinapant]: -42.3; `O=C(Nc1nnc(-c2ccco2)o1)c1cc(-c2ccccc2)nc2ccccc12` + CC[C@H](NC(=O)[C@H](C)NC)C(=O)N1C[C@@H](O)C[C@H]1Cc1c(-c2[nH]c3cc(F)ccc3c2C[C@@H]2C[C@H](O)CN2C(=O)[C@H](CC)NC(=O)[C@H](C)NC)[nH]c2cc(F)ccc12 [Birinapant]: 57.7; `Cc1cnc(Nc2ccc(OCCN3CCCC3)cc2)nc1Nc1cccc(S(=O)(=O)NC(C)(C)C)c1` + CC[C@H](NC(=O)[C@H](C)NC)C(=O)N1C[C@@H](O)C[C@H]1Cc1c(-c2[nH]c3cc(F)ccc3c2C[C@@H]2C[C@H](O)CN2C(=O)[C@H](CC)NC(=O)[C@H](C)NC)[nH]c2cc(F)ccc12 [Birinapant]: 70.3.
In the case of `CCN(CC)CCOc1ccc(Nc2ncc3cc(-c4c(Cl)cccc4Cl)c(=O)n(C)c3n2)cc1` + CC[C@H](NC(=O)[C@H](C)NC)C(=O)N1C[C@@H](O)C[C@H]1Cc1c(-c2[nH]c3cc(F)ccc3c2C[C@@H]2C[C@H](O)CN2C(=O)[C@H](CC)NC(=O)[C@H](C)NC)[nH]c2cc(F)ccc12 [Birinapant], the “Excess HSA synergy score” value runs as follows: under setting [1], -224; under setting [2], -954.
Take `CSc1cccc(Nc2ncc3cc(-c4c(Cl)cccc4Cl)c(=O)n(C)c3n2)c1` + CC[C@H](NC(=O)[C@H](C)NC)C(=O)N1C[C@@H](O)C[C@H]1Cc1c(-c2[nH]c3cc(F)ccc3c2C[C@@H]2C[C@H](O)CN2C(=O)[C@H](CC)NC(=O)[C@H](C)NC)[nH]c2cc(F)ccc12 [Birinapant]: the “Excess HSA synergy score” value under setting [1] was -134.
As for `CO[C@@]12[C@H](COC(N)=O)C3=C(C(=O)C(C)=C(N)C3=O)N1C[C@@H]1N[C@@H]12` [Mitomycin C] + CC[C@H](NC(=O)[C@H](C)NC)C(=O)N1C[C@@H](O)C[C@H]1Cc1c(-c2[nH]c3cc(F)ccc3c2C[C@@H]2C[C@H](O)CN2C(=O)[C@H](CC)NC(=O)[C@H](C)NC)[nH]c2cc(F)ccc12 [Birinapant], the “Excess HSA synergy score” value runs as follows: under setting [1], -351; under setting [2], -1240.
Turning to `CC(C)OC(=O)C1=CN(C(=O)c2ccc(F)c(F)c2)CC(C)(C)c2c1[nH]c1ccccc21` [Turofexorate isopropyl] + CC[C@H](NC(=O)[C@H](C)NC)C(=O)N1C[C@@H](O)C[C@H]1Cc1c(-c2[nH]c3cc(F)ccc3c2C[C@@H]2C[C@H](O)CN2C(=O)[C@H](CC)NC(=O)[C@H](C)NC)[nH]c2cc(F)ccc12 [Birinapant], under setting [1], the “Excess HSA synergy score” value turned out to be 99.9.
Consider `Cc1cc(O)c2c3c4c(cc(O)c13)C(C)(C)C(=O)c1c(O)cc(O)c(c1-4)C2=O` [Resistomycin] + CC[C@H](NC(=O)[C@H](C)NC)C(=O)N1C[C@@H](O)C[C@H]1Cc1c(-c2[nH]c3cc(F)ccc3c2C[C@@H]2C[C@H](O)CN2C(=O)[C@H](CC)NC(=O)[C@H](C)NC)[nH]c2cc(F)ccc12 [Birinapant], for which the “Excess HSA synergy score” value under setting [1] is -31.1.
Still for that read-out and setting: then `CCN1CCN(CC(=O)Nc2ccc(-c3cccc4c(=O)cc(N5CCOCC5)oc34)c3sc4ccccc4c23)CC1` + CC[C@H](NC(=O)[C@H](C)NC)C(=O)N1C[C@@H](O)C[C@H]1Cc1c(-c2[nH]c3cc(F)ccc3c2C[C@@H]2C[C@H](O)CN2C(=O)[C@H](CC)NC(=O)[C@H](C)NC)[nH]c2cc(F)ccc12 [Birinapant], with 32.
`Nc1ccc(C(=O)Nc2cccc(-c3nc(N4CCOCC4)c4oc5ncccc5c4n3)c2)cn1` + CC[C@H](NC(=O)[C@H](C)NC)C(=O)N1C[C@@H](O)C[C@H]1Cc1c(-c2[nH]c3cc(F)ccc3c2C[C@@H]2C[C@H](O)CN2C(=O)[C@H](CC)NC(=O)[C@H](C)NC)[nH]c2cc(F)ccc12 [Birinapant]: the “Excess HSA synergy score” value under setting [1] was -134.
For the compound `CCOc1ccc(Cc2cc([C@@H]3O[C@H](CO)[C@@H](O)[C@H](O)[C@H]3O)ccc2Cl)cc1` [Dapagliflozin] + CC[C@H](NC(=O)[C@H](C)NC)C(=O)N1C[C@@H](O)C[C@H]1Cc1c(-c2[nH]c3cc(F)ccc3c2C[C@@H]2C[C@H](O)CN2C(=O)[C@H](CC)NC(=O)[C@H](C)NC)[nH]c2cc(F)ccc12 [Birinapant], the “Excess HSA synergy score” value under setting [1] worked out at 212.
